This passage reports binding signal results from publication PMC7862700, “An all-to-all approach to the identification of sequence-specific readers for epigenetic DNA modifications on cytosine”.

Common to all, as to experiment: DAPPL (digital affinity profiling via proximity ligation, sequencing); 10 mM Tris-HCl pH 7.5, 50 mM NaCl, 1 mM DTT, 4% glycerol, room temperature, 30 min; GST-TFs on glutathione beads, 16-mer random dsDNA library, 0.1% formaldehyde crosslink after washing; high values mean tight binding
Holding throughout (details): protein: recombinant; tags: N-terminal GST; dsDNA, one strand shown

One test concerns the target T1, FLI1 (Homo sapiens, UniProt Q01543 1-452).
T1 sequence: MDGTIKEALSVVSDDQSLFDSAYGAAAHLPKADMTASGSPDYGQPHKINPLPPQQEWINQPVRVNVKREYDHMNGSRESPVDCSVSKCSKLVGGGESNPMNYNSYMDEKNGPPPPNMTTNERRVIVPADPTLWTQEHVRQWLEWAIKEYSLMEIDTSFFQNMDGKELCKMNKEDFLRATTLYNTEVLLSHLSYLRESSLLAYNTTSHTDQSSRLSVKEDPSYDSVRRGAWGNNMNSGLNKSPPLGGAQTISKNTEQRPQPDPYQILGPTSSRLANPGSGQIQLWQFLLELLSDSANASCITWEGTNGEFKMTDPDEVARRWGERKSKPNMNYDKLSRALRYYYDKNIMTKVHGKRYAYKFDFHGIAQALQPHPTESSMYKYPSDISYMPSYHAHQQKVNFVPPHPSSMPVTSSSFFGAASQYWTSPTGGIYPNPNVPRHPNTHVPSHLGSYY
A digest of the protocol: (§1)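 Each value of binding signal is a hexamer's read frequency for a factor divided by the same hexamer's frequency in the tag-only sample. Barcoded, bead-captured GST fusions of human transcription factors made in yeast were pooled with that sample and incubated with 200 nmole of a random double-stranded 16-mer DNA library in Tris/NaCl/DTT/glycerol buffer at room temperature for 30 min. Washing, 0.1% formaldehyde crosslinking, proximity ligation, PCR and Illumina NextSeq500 sequencing followed.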

The target of the next test is T2, ELK1 (Homo sapiens, UniProt P19419 1-428).
T2 sequence: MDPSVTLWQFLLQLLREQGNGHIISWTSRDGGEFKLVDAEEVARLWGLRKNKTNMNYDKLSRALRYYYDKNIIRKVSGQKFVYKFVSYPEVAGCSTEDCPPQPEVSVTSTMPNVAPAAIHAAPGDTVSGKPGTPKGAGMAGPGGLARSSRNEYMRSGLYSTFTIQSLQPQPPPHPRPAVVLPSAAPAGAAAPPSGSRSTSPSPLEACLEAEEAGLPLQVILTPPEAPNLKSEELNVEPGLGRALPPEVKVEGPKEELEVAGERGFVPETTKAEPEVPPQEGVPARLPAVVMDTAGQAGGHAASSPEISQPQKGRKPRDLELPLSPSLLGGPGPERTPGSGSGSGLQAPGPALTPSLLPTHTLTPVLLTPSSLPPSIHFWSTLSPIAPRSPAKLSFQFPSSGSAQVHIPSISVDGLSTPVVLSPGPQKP
A digest of the protocol:
as §1

In the next test the target is T3, GABPA (Homo sapiens, UniProt Q06546 1-454).
T3 sequence: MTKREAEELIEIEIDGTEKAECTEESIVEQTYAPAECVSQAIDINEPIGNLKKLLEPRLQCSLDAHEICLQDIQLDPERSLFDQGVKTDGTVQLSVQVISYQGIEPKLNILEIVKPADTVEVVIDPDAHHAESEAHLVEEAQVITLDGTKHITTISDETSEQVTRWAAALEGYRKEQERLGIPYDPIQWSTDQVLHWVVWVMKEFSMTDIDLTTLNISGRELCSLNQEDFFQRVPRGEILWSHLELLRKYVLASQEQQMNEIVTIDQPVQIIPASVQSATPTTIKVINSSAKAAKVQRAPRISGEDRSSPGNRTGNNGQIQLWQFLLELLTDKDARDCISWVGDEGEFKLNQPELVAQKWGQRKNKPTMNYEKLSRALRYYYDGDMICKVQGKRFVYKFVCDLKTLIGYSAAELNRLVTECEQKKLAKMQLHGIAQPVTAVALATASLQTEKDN
A digest of the protocol: as §1

In another test the target is ELF1 (Homo sapiens, UniProt P32519 1-619). A digest of the protocol:
as §1

A further test has as its target T4, EHF (Homo sapiens, UniProt Q9NZC4 1-300).
T4 sequence: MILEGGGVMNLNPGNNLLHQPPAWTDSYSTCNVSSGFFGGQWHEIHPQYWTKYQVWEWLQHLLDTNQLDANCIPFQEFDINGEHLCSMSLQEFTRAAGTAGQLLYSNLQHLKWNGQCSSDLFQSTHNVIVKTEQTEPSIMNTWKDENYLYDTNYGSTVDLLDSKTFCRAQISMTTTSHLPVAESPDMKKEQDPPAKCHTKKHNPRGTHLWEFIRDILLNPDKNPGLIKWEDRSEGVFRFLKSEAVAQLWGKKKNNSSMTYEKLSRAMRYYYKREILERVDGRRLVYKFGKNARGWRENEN
A digest of the protocol: as §1

The target in a further test is SPIB (Homo sapiens, UniProt Q01892 1-262). A digest of the protocol:
as §1

The next test deals with T5, ETV2 (Homo sapiens, UniProt O00321 1-342).
T5 sequence: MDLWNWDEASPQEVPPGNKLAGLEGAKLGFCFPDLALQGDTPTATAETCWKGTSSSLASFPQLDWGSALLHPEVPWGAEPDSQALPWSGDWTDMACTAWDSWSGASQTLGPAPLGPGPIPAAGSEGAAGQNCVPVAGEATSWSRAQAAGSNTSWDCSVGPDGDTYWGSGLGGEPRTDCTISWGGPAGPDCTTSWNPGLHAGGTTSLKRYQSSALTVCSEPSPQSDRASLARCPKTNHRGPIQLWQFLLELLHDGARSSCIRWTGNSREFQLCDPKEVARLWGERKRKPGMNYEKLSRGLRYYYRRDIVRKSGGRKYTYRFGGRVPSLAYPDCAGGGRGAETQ
A digest of the protocol: as §1

The target in a further test is ETV1 (Homo sapiens, UniProt P50549 1-477). A digest of the protocol: as §1
ETV1, sequence (P50549 whole entry): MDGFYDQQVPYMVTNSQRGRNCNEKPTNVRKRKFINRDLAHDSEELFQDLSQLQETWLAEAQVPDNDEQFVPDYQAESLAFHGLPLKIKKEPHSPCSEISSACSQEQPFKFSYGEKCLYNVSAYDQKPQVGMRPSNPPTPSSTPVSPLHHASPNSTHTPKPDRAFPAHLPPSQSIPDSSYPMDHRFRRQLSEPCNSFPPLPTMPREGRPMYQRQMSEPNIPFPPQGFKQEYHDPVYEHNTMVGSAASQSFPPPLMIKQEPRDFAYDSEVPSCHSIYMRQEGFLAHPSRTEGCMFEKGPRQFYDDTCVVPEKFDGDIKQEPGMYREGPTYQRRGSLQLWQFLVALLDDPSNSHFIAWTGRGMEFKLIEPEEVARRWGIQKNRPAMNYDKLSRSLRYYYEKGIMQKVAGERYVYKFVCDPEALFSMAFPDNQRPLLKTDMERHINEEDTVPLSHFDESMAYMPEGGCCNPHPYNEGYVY
The next test concerns the target T6, ERF (Homo sapiens, UniProt P50548 1-548).
T6 sequence: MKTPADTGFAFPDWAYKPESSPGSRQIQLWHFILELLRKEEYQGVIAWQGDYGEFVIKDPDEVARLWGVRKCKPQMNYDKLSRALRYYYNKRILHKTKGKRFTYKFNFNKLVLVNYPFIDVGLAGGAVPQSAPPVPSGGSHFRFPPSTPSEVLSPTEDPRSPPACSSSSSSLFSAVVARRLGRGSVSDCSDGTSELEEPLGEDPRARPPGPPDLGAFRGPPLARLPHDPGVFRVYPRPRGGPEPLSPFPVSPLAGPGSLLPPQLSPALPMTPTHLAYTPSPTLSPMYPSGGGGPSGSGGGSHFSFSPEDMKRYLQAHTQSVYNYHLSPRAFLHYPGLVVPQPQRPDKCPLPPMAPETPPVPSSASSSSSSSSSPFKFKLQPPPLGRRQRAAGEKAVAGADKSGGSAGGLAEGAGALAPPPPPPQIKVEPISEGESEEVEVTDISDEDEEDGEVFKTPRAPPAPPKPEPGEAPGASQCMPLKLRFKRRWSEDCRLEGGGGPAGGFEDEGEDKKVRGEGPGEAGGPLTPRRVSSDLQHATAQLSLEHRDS
A digest of the protocol: as §1

Another test concerns the target T7, ETV3L (Homo sapiens, UniProt Q6ZN32 1-361).
T7 sequence: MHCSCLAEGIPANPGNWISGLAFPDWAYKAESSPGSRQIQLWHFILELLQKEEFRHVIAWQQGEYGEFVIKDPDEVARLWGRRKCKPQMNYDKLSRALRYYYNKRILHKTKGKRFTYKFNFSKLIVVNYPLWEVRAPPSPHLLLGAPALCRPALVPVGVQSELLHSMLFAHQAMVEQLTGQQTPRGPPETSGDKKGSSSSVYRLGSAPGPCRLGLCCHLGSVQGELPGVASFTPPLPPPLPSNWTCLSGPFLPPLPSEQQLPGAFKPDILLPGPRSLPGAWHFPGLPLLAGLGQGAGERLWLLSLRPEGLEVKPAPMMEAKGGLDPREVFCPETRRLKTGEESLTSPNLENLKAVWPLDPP
A digest of the protocol:
as §1

The target in the next test is T8, ETS2 (Homo sapiens, UniProt P15036 1-469).
T8 sequence: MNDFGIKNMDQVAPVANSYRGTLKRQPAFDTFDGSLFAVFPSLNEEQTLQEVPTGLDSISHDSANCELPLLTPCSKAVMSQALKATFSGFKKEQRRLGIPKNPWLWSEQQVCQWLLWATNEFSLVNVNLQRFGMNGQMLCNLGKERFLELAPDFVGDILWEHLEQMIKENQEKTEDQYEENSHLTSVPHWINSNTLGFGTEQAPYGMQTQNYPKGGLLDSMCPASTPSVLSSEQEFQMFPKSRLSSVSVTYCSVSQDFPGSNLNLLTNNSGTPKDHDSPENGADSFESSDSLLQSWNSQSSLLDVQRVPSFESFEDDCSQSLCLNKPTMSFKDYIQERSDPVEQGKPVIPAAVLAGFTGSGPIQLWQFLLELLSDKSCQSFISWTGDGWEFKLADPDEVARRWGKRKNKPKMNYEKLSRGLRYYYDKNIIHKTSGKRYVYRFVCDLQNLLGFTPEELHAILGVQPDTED
A digest of the protocol: as §1

In a further test the target is ETV6 (Homo sapiens, UniProt P41212 1-452). A digest of the protocol:
as §1

ETV6, sequence (P41212 whole entry): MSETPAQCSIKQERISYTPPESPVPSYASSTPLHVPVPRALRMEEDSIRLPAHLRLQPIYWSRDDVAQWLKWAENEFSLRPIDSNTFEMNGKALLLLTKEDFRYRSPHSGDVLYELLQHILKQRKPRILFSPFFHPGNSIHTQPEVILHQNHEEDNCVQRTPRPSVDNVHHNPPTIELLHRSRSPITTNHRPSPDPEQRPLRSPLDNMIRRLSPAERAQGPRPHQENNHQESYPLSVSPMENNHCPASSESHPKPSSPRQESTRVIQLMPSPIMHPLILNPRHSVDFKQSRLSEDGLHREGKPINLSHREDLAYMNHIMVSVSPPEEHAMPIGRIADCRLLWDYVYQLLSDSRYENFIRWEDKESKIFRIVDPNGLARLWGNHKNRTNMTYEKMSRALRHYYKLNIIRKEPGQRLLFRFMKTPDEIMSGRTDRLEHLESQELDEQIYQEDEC
ELF1, sequence (P32519 whole entry): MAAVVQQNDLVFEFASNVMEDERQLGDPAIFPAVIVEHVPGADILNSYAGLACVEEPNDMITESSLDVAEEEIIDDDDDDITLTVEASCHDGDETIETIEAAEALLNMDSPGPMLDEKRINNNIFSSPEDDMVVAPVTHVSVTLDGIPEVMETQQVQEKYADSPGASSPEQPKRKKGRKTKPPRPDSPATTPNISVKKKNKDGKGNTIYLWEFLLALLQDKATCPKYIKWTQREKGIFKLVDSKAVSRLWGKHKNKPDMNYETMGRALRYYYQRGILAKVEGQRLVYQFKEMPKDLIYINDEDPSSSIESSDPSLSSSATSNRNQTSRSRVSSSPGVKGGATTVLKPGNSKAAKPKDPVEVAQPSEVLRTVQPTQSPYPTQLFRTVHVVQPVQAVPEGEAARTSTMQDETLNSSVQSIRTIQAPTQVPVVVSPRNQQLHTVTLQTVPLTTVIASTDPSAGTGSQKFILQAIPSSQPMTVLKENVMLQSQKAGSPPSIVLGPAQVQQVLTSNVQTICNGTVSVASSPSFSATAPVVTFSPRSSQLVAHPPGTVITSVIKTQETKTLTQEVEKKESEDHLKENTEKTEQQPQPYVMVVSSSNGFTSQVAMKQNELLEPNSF
SPIB, sequence (Q01892 whole entry): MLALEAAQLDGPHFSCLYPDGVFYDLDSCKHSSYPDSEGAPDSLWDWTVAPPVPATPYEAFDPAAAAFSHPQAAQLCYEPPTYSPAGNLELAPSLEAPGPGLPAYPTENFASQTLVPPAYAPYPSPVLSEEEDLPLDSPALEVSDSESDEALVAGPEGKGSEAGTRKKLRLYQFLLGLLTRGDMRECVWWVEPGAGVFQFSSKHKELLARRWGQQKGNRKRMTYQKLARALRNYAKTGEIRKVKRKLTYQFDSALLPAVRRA

With GCATCT, the binding signal with FLI1 is 1.03 fold enrichment (6-mer frequency, TF over GST control); in the test with ELK1 it was 1.02 fold enrichment (6-mer frequency, TF over GST control); with GABPA, 1.03 fold enrichment (6-mer frequency, TF over GST control); with ELF1 it was 1.02 fold enrichment (6-mer frequency, TF over GST control); in the test with EHF it was 1.06 fold enrichment (6-mer frequency, TF over GST control); with SPIB, 1.02 fold enrichment (6-mer frequency, TF over GST control). Also, the binding signal with ETV2 is 1 fold enrichment (6-mer frequency, TF over GST control); with ETV1, 1.09 fold enrichment (6-mer frequency, TF over GST control); with ERF, 1.04 fold enrichment (6-mer frequency, TF over GST control); with ETV3L it was 1.05 fold enrichment (6-mer frequency, TF over GST control); with ETS2 it was 1.04 fold enrichment (6-mer frequency, TF over GST control); in the test with ETV6, 1.01 fold enrichment (6-mer frequency, TF over GST control).
